The whole screen tested about 4,100 compounds, of which about 1,600 (39%) were called active. Inconclusive results (about 25%) are left out. Calls follow the shape of the dose curve; as a rule, active = well fitted inhibition curve with a large enough effect; inconclusive = small, poorly fitted or top-dose-only effect; inactive = no such curve, though single readings can be large or run the other way. This is one part of the list.
experiment: qHTS Validation assay for Inhibitors of Plasmodium falciparum Dd2 growth in vitro; also: nearly all actives have a fitted effect of over 70% in size; details: P. falciparum Dd2 in RBCs, SYBR Green growth, 72 h; series mostly up to 28.7 µM
Method in brief: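 P. falciparum Dd2-infected red blood cells (2.5% hematocrit, 0.3% parasitemia) grown 72 h at 37 °C under 5% O2 with compounds in a titration, 29 uM to 0.5 nM final. Growth read as SYBR Green-1 fluorescence after ~16 h lysis; artesunate 300 nM as positive control.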
Potency is read from the fitted curve at half-maximal effect.

Row | Compound | Potency
1 | O=C(NC[C@H]1O[C@@H](CO)[C@@H](O)[C@H]1N1CCN(c2cccc(C(F)(F)F)c2)CC1)c1cccs1 | inactive
2 | COc1ccc(NC(=O)N2CCCC(Cn3cnc4cccnc43)C2)cc1Cl (stereo unspecified) | inactive
3 | C/C=C/c1cc(CN2CCN(c3ccccc3)CC2)c(O)c(OC)c1 | 5.96 µM (active)
4 | CCCc1cc(=O)oc2cc(C)cc(OCC(=O)Nc3ccccn3)c12 | 2.11 µM (active)
5 | CC(=O)NCCc1ncc(C)n1C1CCC1 | inactive
6 | CCCC(c1nnnn1CCC(C)C)N1CCC(C(N)=O)CC1 (stereo unspecified) | inactive
7 | Cc1nncn1C1CCN(S(=O)(=O)c2ccc(F)c(F)c2)CC1 | inactive
8 | CC(C)c1cccc(NC(=O)c2ccc(CN3C(=O)NC4(CCOCC4)C3=O)cc2)c1 | inactive
9 | c1ccc(Nc2nc(NCc3ccco3)c3ccccc3n2)cc1 | 1.68 µM (active)
10 | CCCn1c(=N)c(C(=O)NC2CCCC2)cc2c(=O)n3cccc(C)c3nc21 | 5.96 µM (active)
11 | COC(=O)c1ccc(Nc2nnc(-c3ccc(C)c(S(=O)(=O)N4CCN(C)CC4)c3)c3ccccc23)cc1 | 8.41 µM (active)
12 | CC(C)(C)C1CCC2(CC1)NC(=O)N(CC(=O)NC1CCCCC1)C2=O (stereo unspecified) | inactive
13 | Cc1ccc(OCC(=O)N2CCC(c3noc(-c4ccccn4)n3)C2)cc1 (stereo unspecified) | inactive
14 | COCCOC1CCOC2(CCN(C(=O)c3ccco3)CC2)C1 (stereo unspecified) | inactive
15 | COc1ccc(C(=O)N2CCCC3(C2)NC(=O)N(Cc2cccc(Cl)c2)C3=O)cc1F (stereo unspecified) | inactive
16 | COc1ccc(NC(=O)c2ccc(-c3nnc4ccc(NC(=O)C5CCC5)cn34)cc2)cc1 | 4.22 µM (active)
17 | COC(=O)c1cnn(-c2ccc(C(=O)Nc3ccc(OC(F)(F)F)cc3)cc2)c1N | 4.73 µM (active)
18 | O=C1CCN(S(=O)(=O)c2ccccc2)CCCC(C(=O)NCCc2cccnc2)CCN1 (stereo unspecified) | inactive
19 | O=C(c1ccsc1)N1CC(n2cc(-c3ccccc3)nn2)C1 | inactive
20 | CCC(O)c1cc2n(n1)CCN(C(=O)CN1CCOc3ccccc3C1)C2 (stereo unspecified) | inactive
21 | CC(C)(C)c1ccc(N2C(=O)CSC2c2cccnc2)cc1 (stereo unspecified) | inactive
22 | CCC1(O)CCCN(c2ncc(C(C)(C)C(=O)O)c(N3CCOCC3)n2)C1 (stereo unspecified) | inactive
23 | CSc1cccc(Nc2nc3c(S(=O)(=O)c4ccccc4)nnn3c3ccc(Cl)cc23)c1 | 1.88 µM (active)
24 | O=C1N(c2ccccc2C(F)(F)F)O[C@@]1(c1ccccc1)C1CCCC1 | 2.99 µM (active)

Row | Compound | Potency
25 | CCOc1c(OC)cccc1-c1nc2ccc(-c3ccc(OC)c(OC)c3OC)cc2o1 | inactive
26 | O=C1NC(=O)/C(=C\c2ccc(N3CCOCC3)o2)N1 | 9.44 µM (active)
27 | Cc1noc(C)c1-c1cc2c(cc(C)n2CCN(C)C)c(Nc2ccn(C)n2)n1 | 13.7 µM (active)
28 | COc1ccc(N2CCN(Cc3cc4c(cc3O)CCC4)CC2)cc1 | 16.8 µM (active)
29 | Cc1nn(C)cc1CN(C)C(=O)CC12CC3CC(CC(C3)C1)C2 | inactive
30 | CCc1ccc(N=C2NC(=O)CC(C(=O)Nc3ccc(OC)cc3)S2)cc1 (stereo unspecified) | inactive
31 | COc1ccc(NC(=O)Cn2cccc2-c2nc(-c3ccc(OC)c(F)c3)no2)cc1 | 4.73 µM (active)
32 | Cc1cc(Nc2cccc(C(F)(F)F)c2)nc2ccc(NC(=O)c3cncc(Br)c3)cc12 | 2.37 µM (active)
33 | COc1cc(O)c(C(CCN2CCN(c3ccccc3)CC2)c2ccc(N(C)C)cc2)c(OC)c1 (stereo unspecified) | 0.596 µM (active)
34 | Cc1ccc(-c2nn(-c3ccccc3)c3[nH]c(=O)c(CNCc4ccccc4)cc23)cc1 | 0.422 µM (active)
35 | O=C(Cn1ccc2cc(S(=O)(=O)N3CCCCCC3)ccc21)NCCc1ccc(Cl)cc1 | inactive
36 | O=C(CC1CCN(C(=O)c2cccs2)C1)NCc1ccccc1 (stereo unspecified) | inactive
37 | O=c1[nH]c(N2CCOCC2)nc2c1CCN(Cc1ccccc1Br)CC2 | 15 µM (active)
38 | CC(C)N(C)Cc1nnnn1CC(=O)N1CCC(O)(c2cccnc2)CC1 | inactive
39 | COc1cccc(NC(=S)N2CCN(S(=O)(=O)c3ccc(F)cc3)CC2)c1 | 2.66 µM (active)
40 | O[C@]1(c2ccccc2)CCN(Cc2ccncc2)C[C@H]1N1CCCC1 | 9.44 µM (active)
41 | Cc1cc(Nc2cc(Cl)cc(Cl)c2)nc(N)n1 | 6.68 µM (active)
42 | Cn1c(=O)c2ccnn2c2ccc(C(=O)NCCN3CCC(N4CCCCC4)CC3)cc21 | inactive
43 | O=C1C2=C(Nc3ccccc3SC2c2ccco2)c2ccccc21 (stereo unspecified) | 4.73 µM (active)
44 | CC(C)C(=O)Nc1oc(-c2ccccc2)cc1C#N | 6.68 µM (active)
45 | CCOc1ccccc1CN1CCC2(CCN(CCC(C)C)CC2)Oc2ccccc21 | 3.35 µM (active)
46 | O=C(CN1CCN(C(=O)c2ccco2)CC1)Nc1cc(Cl)ccc1Cl | 5.96 µM (active)
47 | O=C(NC1CC1)c1ccc(CSCc2cccc(F)c2)o1 | 8.41 µM (active)
48 | Cc1ccc(C2Cn3nnc(-c4noc(-c5nn(C)c6ccccc56)n4)c3CO2)cc1 (stereo unspecified) | inactive

Row | Compound | Potency
49 | COc1ccc(C(=O)/C=C/Nc2cc(C)ccn2)cc1 | inactive
50 | Cc1cc(OC(C)C(=O)NCCc2c[nH]c3ccccc23)c2c(C)cc(=O)oc2c1 (stereo unspecified) | 2.66 µM (active)
51 | CCNc1nc(NC(C)CC)nc(ON=C(C)C)n1 (stereo unspecified) | 8.41 µM (active)
52 | COc1cc(C2Nc3ccc4ccccc4c3C3=C2C(=O)CC(C)(C)C3)ccc1OC(C)C(=O)O (stereo unspecified) | 6.68 µM (active)
53 | CCN1CCN(Cc2ccc(NC(=O)c3ccc(C)c(NC(=O)C4=NN(c5ccccc5)C(=O)C4)c3)cc2C(F)(F)F)CC1 | 8.41 µM (active)
54 | O=C(Nc1ccc([N+](=O)[O-])cc1)Nc1nc(-c2ccc(Cl)s2)cs1 | 2.99 µM (active)
55 | CCc1nn2cc(C(=O)c3cc(C)ccc3O)cnc2c1-c1ccc(F)cc1 | 9.44 µM (active)
56 | Cc1ccc2c(n1)N(C)[C@H](CO)CCN(Cc1ccc(C(F)(F)F)cc1)C2 | 15.3 µM (active)
57 | Cc1noc2c(NC3CCN(C)CC3)cc(-c3cccc(C(F)(F)F)c3)nc12 | 13.7 µM (active)
58 | c1ccc(CCNc2nc(-c3ccccn3)cs2)cc1 | 7.5 µM (active)
59 | Cc1cc(/C(N)=N/OC(=O)c2ccccc2Cl)no1 | inactive
60 | Cc1oc2ccc(O)c(CN(C)Cc3ccccc3)c2c1C(=O)Nc1ccccc1 | 2.37 µM (active)
61 | O=C(CSc1nc(-c2ccccc2)no1)N1CCN(c2ccc(F)cc2)CC1 | 4.22 µM (active)
62 | CCCN(CCC)CC(O)Cn1cc(/C=C/C(=O)c2ccc(C)cc2)c2ccccc21 (stereo unspecified) | 4.73 µM (active)
63 | COc1ccc(-c2c(C)nn3c(N)c(C#N)cnc23)cc1OC | 1.68 µM (active)
64 | O=C(NCC1CC1)c1cccc(OC2CN(Cc3cc(F)c(F)c(F)c3)C2)c1 | inactive
65 | Cn1c(CN2CCCCC2)nnc1C1CCCN(C(=O)c2cocn2)C1 (stereo unspecified) | inactive
66 | COc1cccc(CN2CCC(N3CC(OCC4CC4)C34CCCCC4)CC2)n1 (stereo unspecified) | 4.22 µM (active)
67 | CN(Cc1cc(-c2cccnc2)no1)C(=O)C1COc2ccccc2C1 (stereo unspecified) | inactive
68 | Cc1cc(C)cc(C(=O)Nc2ccc3c(N4CCCC4)ncnc3c2)c1 | 2.37 µM (active)
69 | COc1ccc2c(c1)c(=O)c(S(=O)(=O)c1ccc(F)cc1)cn2CC(=O)Nc1ccc(C)cc1C | inactive
70 | O=C(CCl)Nc1cccc(-c2cnc3ccccc3n2)c1 | 6.68 µM (active)
71 | O=C(Nc1ccncc1)c1ccc(Cl)c(Cl)c1 | inactive
72 | CCOC(=O)Cn1c(=O)oc2cc(S(=O)(=O)N3CCCC(C)C3)ccc21 (stereo unspecified) | inactive

Row | Compound | Potency
73 | O=C(Nc1ccc(C(F)(F)F)cc1)N1CCN(c2ccnc3cc(Cl)ccc23)CC1 | 5.31 µM (active)
74 | CCOc1ccccc1NC(C)C(=O)Nc1cc(C(F)(F)F)ccc1N1CCOCC1 (stereo unspecified) | 2.66 µM (active)
75 | O=C(O)c1ccc(C2SCC(=O)N2Cc2ccco2)cc1 (stereo unspecified) | inactive
76 | COc1cc(Cl)ccc1C(=O)N1CC[C@@](C)(O)[C@@H](O)C1 | inactive
77 | C=C(C)COc1ccc(-c2[nH]ncc2-c2ccc(OC)c(OC)c2)c(O)c1 | 6.68 µM (active)
78 | Cc1cccc(CNC(=O)c2cc3c(N4CCSCC4)nc(C)cn3n2)c1 | inactive
79 | CN(c1ccccc1)c1cc(=O)c2ccnc(-c3ccccc3O)c2o1 | inactive
80 | COc1ccccc1C(=O)NCCn1ccn2nc(-c3cc(C)ccc3C)cc2c1=O | inactive
81 | Cc1noc(C)c1-c1cc2c(cc(-c3ccccc3)n2C)c(-c2ccnn2C)n1 | 8.63 µM (active)
82 | c1ccc(Nc2cc3c(cn2)CN(Cc2ccc4[nH]ccc4c2)CCN3)cc1 | 1.37 µM (active)
83 | CCOC(=O)c1cnc2ccc(OC)cc2c1Nc1ccc(N2CCN(C)CC2)cc1 | 1.68 µM (active)
84 | CCOC(=O)C1CCN(C(=O)Cn2cnc3sc(C)c(S(=O)(=O)N4CCOCC4)c3c2=O)CC1 | inactive
85 | COCCN1CC2(CCCN(Cc3cc(C(C)(C)C)n[nH]3)C2)CCC1=O (stereo unspecified) | inactive
86 | Nc1nc2[nH]cc(CCc3ccc(C(=O)N[C@@H](CCC(=O)O)C(=O)O)cc3)c2c(=O)[nH]1 | 7.5 µM (active)
87 | Cc1c(C#N)c(N)nc(Cl)c1C#N | inactive
88 | CC(=O)N1CCc2c(sc3c2c(=O)n(Cc2ccccc2)c(=O)n3CC(=O)NCC2CCCO2)C1 (stereo unspecified) | inactive
89 | COc1ccc(CN[C@@H]2C=C[C@@H](c3c(C)nn(-c4ccc(OC)cc4)c3C)C2)cc1 | 4.85 µM (active)
90 | O=C(NC1CCCN(c2cc(-c3ccc(Cl)cc3)[nH]n2)C1)c1ccc(Br)o1 (stereo unspecified) | inactive
91 | Cc1cccc(N(C)c2nc3ccccc3c3nnc(C)n23)c1 | 1.06 µM (active)
92 | O=C(COc1ccccc1)N1CCCC(n2cc(-c3nc(C4CC4)no3)nn2)C1 (stereo unspecified) | inactive
93 | O=C(Nc1ccc2oc(-c3cccc(F)c3)nc2c1)c1ccc2ccccc2c1 | inactive
94 | CN1CCN(C(=O)C(C)(C)Oc2nn(Cc3cccc(Cl)c3)c3ccccc23)CC1 | 7.69 µM (active)
95 | Fc1ccc(N2CCCN(CC3[C@H]4CNC[C@@H]34)CC2)cc1 (stereo partly specified) | 8.41 µM (active)
96 | O=C(NCc1ccccc1)N1CCC2(CC1)CC(N(C(=O)c1ccccc1)C1CC1)CCO2 (stereo unspecified) | inactive
